An excerpt weighted towards active compounds, which were near 3.9% of everything screened.
Rtt109 Vps75 = C. albicans Rtt109 histone acetyltransferase inhibition | Q5AAJ8 | purified Rtt109/Vps75, ThioGlo CoA-SH fluorescence, 4 h | inhibition, % at 34.9 µM | 330,000 tested, 0.16% active;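 active = inhibition of at least 50% in every replicate; inconclusive = best replicate reaches 50% inhibition but some replicates fall short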
Target sequence (Q5AAJ8 whole entry, looked up): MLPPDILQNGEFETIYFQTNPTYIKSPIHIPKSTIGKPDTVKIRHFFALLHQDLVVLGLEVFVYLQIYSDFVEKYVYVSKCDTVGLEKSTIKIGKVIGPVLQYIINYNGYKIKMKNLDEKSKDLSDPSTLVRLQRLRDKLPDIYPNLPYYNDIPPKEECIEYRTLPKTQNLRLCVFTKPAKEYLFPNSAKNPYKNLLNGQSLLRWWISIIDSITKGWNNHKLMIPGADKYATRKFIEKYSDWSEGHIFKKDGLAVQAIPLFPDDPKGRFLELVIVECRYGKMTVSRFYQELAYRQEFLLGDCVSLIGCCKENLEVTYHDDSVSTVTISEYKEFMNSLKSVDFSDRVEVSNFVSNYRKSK
Platelet DG rel = platelet dense granule release activity; human platelet-rich plasma, SFLLRN dense granule ATP release, luminescence; inhibition, %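 (compounds screened at 7.5 µM in platelet-rich plasma)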; 300,000 tested, 0.22% active;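 active = mean replicate score, as percent of positive control, at or above 50; inconclusive = mean below 50 but at least one replicate at or above 50; inactive = mean and every replicate below 50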
PHOSPHO1 block = inhibitors of human PHOSPHO1 phosphatase; Q8TCT1; recombinant PHOSPHO1, absorbance phosphatase assay; inhibition, % at 13.3 µM; 290,000 tested, 1.1% active; AID 1565; in the data active = inhibition above about 60%
Target sequence (Q8TCT1 whole entry, looked up): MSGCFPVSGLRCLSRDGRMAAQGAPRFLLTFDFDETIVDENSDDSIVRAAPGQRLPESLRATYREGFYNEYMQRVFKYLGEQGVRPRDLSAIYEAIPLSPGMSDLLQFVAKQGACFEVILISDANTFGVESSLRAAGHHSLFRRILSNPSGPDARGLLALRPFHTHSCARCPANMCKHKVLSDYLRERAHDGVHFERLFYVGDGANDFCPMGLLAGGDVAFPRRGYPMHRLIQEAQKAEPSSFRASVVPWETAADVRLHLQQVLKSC
SKKanGAS inh = inhibitors of SKKanGAS S. pyogenes growth in kanamycin (SK-promoter or general growth effect); BacTiter-Glo, 6 h; inhibition, % at 7.5 µM; 300,000 tested, 1.3% active; AID 1662;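 active = mean replicate score, as percent of positive control median, at least 50; inconclusive = mean below 50 but one replicate at or above 50; inactive = mean and every replicate below 50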;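 note: strain carries kanamycin resistance gene driven by streptokinase promoter and grows in 40 µg/ml kanamycin; loss of luminescence reflects streptokinase promoter inhibition or plain growth inhibition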
WT yeast gro inh = growth inhibition of WT yeast, mitochondrial fusion screen | AID 1362 | mitochondrial fusion phenotypic screen, WT strain | inhibition, % at 10 µM | 190,000 tested, 2.1% active; in the data active = inhibition above about 58%; tested in S. cerevisiae
TPT1 inhibitor = blocks Candida albicans tRNA 2'-phosphotransferase; recombinant caTPT1, FP RNA substrate dephosphorylation; AID 1962; inhibition, % at 5 µM; 300,000 tested, 0.81% active;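 active = inhibition above the mean of all tested compounds plus 3 SD, set per screening campaign, cut at about 24% in these data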
Of the large screens only hits and unclear results are named; the others gave an inactive call.

CCCC(=O)Nc1ccc(C(=O)NNC(=S)NC(=O)c2cccs2)cc1	Rtt109 Vps75 60
Cc1ccccc1CN1CCN(Cc2cc(=O)c3ccccc3[nH]2)CC1CCO (centres undefined)	none (no result: WT yeast gro inh)
Fc1ccc(-n2cc(CNCCc3ccccn3)c(-c3ccccc3Cl)n2)cc1	PHOSPHO1 block 67
CN(C)CCCN(C(=O)/C=C/c1cccs1)c1nc2ccc(F)cc2s1	WT yeast gro inh 85.8
FC(F)(F)c1ccc(-n2cnc3ccccc32)nc1	none (no result: WT yeast gro inh)
CC(C)(C)OC(=O)C[C@H]1C/C=C\C[C@H](CC(=O)NCCO)C(=O)N2CCC[C@@H]2COC1=O	none (no result: Platelet DG rel, PHOSPHO1 block, SKKanGAS inh, WT yeast gro inh, TPT1 inhibitor)
Cc1cccc(C(=O)NNC(=O)c2c(O)c3ccccc3n(C)c2=O)c1	SKKanGAS inh 88.1 (no result: WT yeast gro inh)
CC(C)c1ccc(OCc2nc(-c3ccccn3)no2)c(Br)c1	WT yeast gro inh 79
CCCn1nnc(NC(=S)NC(=O)Cc2ccccc2)n1	none
CC(C)(C)C(=O)Nc1sc2c(c1C#N)CCC2	none
COC(=O)C1C/C(=N\NS(=O)(=O)c2ccc(C)cc2)c2sccc2C1 (centres undefined)	none
O=c1c2c3c(sc2nc2n1CCCCC2)CCCCC3	none
CCOc1cc(/C=C2\SC(=Nc3ccc(CC)cc3)NC2=O)ccc1OCC(=O)O	none (no result: WT yeast gro inh)
Brc1ccc(-c2ccc(CNCc3ccccn3)o2)cc1	SKKanGAS inh 67 (no result: PHOSPHO1 block, WT yeast gro inh)
COc1ccc(-c2csc3ncn(-c4ccc(C)cc4)c(=O)c23)cc1OC	none
CCCCN(C(=O)C1CCCO1)c1c(N)n(CC(C)C)c(=O)[nH]c1=O (centres undefined)	none (no result: PHOSPHO1 block, WT yeast gro inh)
Cc1ccc(-n2cc(S(=O)(=O)c3ccc(C)cc3)[nH]c2=O)cc1	none
O=c1cc2c(nn1Cc1ccccc1Cl)-c1ccccc1CC2	WT yeast gro inh 69
Cc1ccccc1CN(C)CC(=O)Nc1ccccc1-c1ccccc1	SKKanGAS inh 53, WT yeast gro inh 79
CCn1cc(CN2CCN(Cc3ccsc3)C(CCO)C2)cn1 (centres undefined)	none
C[C@H](NC(=O)c1ccccc1Cl)C(=O)OCc1cn2cc(Cl)ccc2n1	none (no result: PHOSPHO1 block, WT yeast gro inh)
O=C(O)Cn1cc(C(=S)N2CCOCC2)c2ccccc21	PHOSPHO1 block 88.2
O=C(Nc1ccc(Cl)cc1)[C@@H]1[C@@H]2C(=O)N(c3ccc4ccccc4c3)C(=O)[C@@H]2[C@H]2C=CC=NN21	PHOSPHO1 block 75.7
COc1ccc(O)c(-c2cc(-c3cccc(Br)c3)n[nH]2)c1	SKKanGAS inh 56
COc1cc(/C=C2\C(=O)N(c3ccc(NC(C)=O)cc3)N=C2c2ccccc2)ccc1O	none (no result: SKKanGAS inh)
O=C1C2C3CCC(C3)C2C(=O)N1c1ccc(OS(=O)(=O)c2ccccc2)cc1 (centres undefined)	PHOSPHO1 block 60.0
Cc1cccc(C)c1Nc1c(-c2ccccn2)nc2ccccn12	SKKanGAS inh 97
CCn1c(SCC(=O)c2ccc(O)c(O)c2)nnc1-c1ccccc1	none
COCCn1c(-c2ccco2)nc2nc3ccccc3nc21	none
CC(=O)N1CCC(O)(c2cccc(C(F)(F)F)c2)CC1	WT yeast gro inh 96
CCCc1nn(C)c(C(=O)Nc2ccc(C(C)(C)C)cc2)c1Cl	WT yeast gro inh 63
CCOC(=O)CNC(=S)N(Cc1ccccc1)Cc1ccccc1F	none
CCCNC(=O)c1ccc(N2CCC3(CC2)CC(c2ccccc2)=NO3)c(NC(=O)c2ccco2)c1	SKKanGAS inh 50 (no result: WT yeast gro inh)
COc1cc2c(cc1OC)C(NNC(=O)c1ccc(Br)o1)=NC(C)(C)C2	none (no result: WT yeast gro inh)
Nc1ncnc2c1ncn2[C@@H]1O[C@H](CNCc2ccc(OCC(=O)Nc3nccs3)cc2)[C@@H](O)[C@H]1O	none (no result: Platelet DG rel, PHOSPHO1 block, SKKanGAS inh, WT yeast gro inh, TPT1 inhibitor)
CCCCc1nn2c(N)c(/C=C3\C=Nc4ccccc43)c(=O)nc2s1	none
S=C(NCCCN1CCN(CCCNC(=S)NC2CCCCC2)CC1)NC1CCCCC1	none (no result: Platelet DG rel, PHOSPHO1 block, SKKanGAS inh, WT yeast gro inh, TPT1 inhibitor)
COC(=O)c1ccc(/C=C/C(=O)OCC(=O)NCc2cccs2)cc1	none (no result: Platelet DG rel, PHOSPHO1 block, SKKanGAS inh, WT yeast gro inh, TPT1 inhibitor)
COC(=O)c1ccc(NC(=O)Nc2ccc(F)c(Cl)c2)cc1	WT yeast gro inh 62
Cc1cccc(NCc2n[nH]c(=S)n2-c2ccccc2)c1	PHOSPHO1 block 94
O/N=C(\c1ccc(Cl)cc1Cl)c1ncc(C(F)(F)F)cc1Cl	SKKanGAS inh 51, WT yeast gro inh 85
CCOC(=O)c1ccc(NC(=O)CCCN2C(=O)NC3(CCCC3)C2=O)cc1	none (no result: Platelet DG rel, PHOSPHO1 block, SKKanGAS inh, WT yeast gro inh, TPT1 inhibitor)
CC(C)n1c(NCc2ccccc2O)nc2ccccc21	none (no result: PHOSPHO1 block, WT yeast gro inh)
c1ccc(CCNc2ncnc3scc(C4COc5ccccc5O4)c23)cc1 (centres undefined)	WT yeast gro inh 69
Cc1sc2ncnc(N/N=C/c3ccccc3O)c2c1C	SKKanGAS inh 94
Fc1cccc(-n2cc(-c3ccccc3)c3c(=S)nc[nH]c32)c1	SKKanGAS inh 84 (no result: WT yeast gro inh)
O=S(=O)(Nc1nc(-c2ccccc2)cs1)c1cc(Cl)ccc1Cl	none (no result: WT yeast gro inh)
Cc1cccc2c3c([nH]c12)CCN(C)C3	none (no result: WT yeast gro inh)
C=CCn1c(COc2ccccc2)nnc1SCc1ccc(C#N)cc1	none
Cc1ccc(NC(=O)c2cccs2)cc1S(=O)(=O)Nc1cccc(Cl)c1	Rtt109 Vps75 inconclusive, WT yeast gro inh 70.3
CCOC(=O)N1CCN(C(=O)C2CCC(=O)N(CCCN3CCCC3=O)C2)CC1 (centres undefined)	none (no result: WT yeast gro inh)
CCC(C)Sc1nc2c(c(=O)n1C)SC(C)C2 (centres undefined)	WT yeast gro inh 61.4
S=c1[nH]nc(-c2ccccc2)o1	PHOSPHO1 block 101
Cc1cc(C(=O)NCC(=O)OC(C(=O)Nc2cc(C(F)(F)F)ccc2Cl)c2ccccc2)ccc1[N+](=O)[O-] (centres undefined)	SKKanGAS inh 53
CCc1ccccc1NC(=O)CN1CCN(C(=O)C2CCN(C(=O)/C=C/c3ccccc3)CC2)CC1	none (no result: Platelet DG rel, PHOSPHO1 block, SKKanGAS inh, WT yeast gro inh, TPT1 inhibitor)
O=C(CNC(=S)N(Cc1ccccc1)Cc1ccccc1F)NCc1ccccc1	WT yeast gro inh 75
C/C(=N\NC(=O)COc1ccccc1-c1ccccc1)c1ccc(O)cc1O	SKKanGAS inh 86.4 (no result: WT yeast gro inh)
Cc1sc2nc(CN3CCOCC3)nc(NS(=O)(=O)c3ccccc3)c2c1C	none
Cc1cc(/C=C2\C(=N)N3N=C(S(C)(=O)=O)SC3=NC2=O)c(C)n1Cc1ccccc1	SKKanGAS inh 54
Cn1c(CC(=O)NNC(=O)c2ccc(Cl)nc2)nc2ccccc21	none (no result: Platelet DG rel, PHOSPHO1 block, SKKanGAS inh, WT yeast gro inh, TPT1 inhibitor)
Cc1ccc(CN2CCN(/N=C/c3ccc(C(F)(F)F)cc3)CC2)c(C)c1	WT yeast gro inh 64

Screening data from PubChem.
